Data on 22 molecules can be found in ChEMBL document CHEMBL4513135, “CO-ADD screening of IQOG CSIS (Spain) compounds”.

Molecules are shown by their SMILES. “And” between values parts separate entries of the source, which are not always exact repeats. Equal entries are not always repeated. Results with a measured potency or affinity are listed apart.

One assay deals with Staphylococcus aureus. The note with it: Concentration 32 ug.mL-1, ASSAY_TEST Inhibition of Bacterial Growth, detection method Absorption (OD600), MEDIA CAMHB, plate type 384well, NBS, CORNING #3640, time 18 hr.
For the next assay, the system named is Escherichia coli. The note with it: Concentration 32 ug.mL-1, ASSAY_TEST Inhibition of Bacterial Growth, detection method Absorption (OD600), MEDIA CAMHB, plate type 384well, NBS, CORNING #3640, time 18 hr.

Take `CCOC(=O)C1=C(C)OC(N)=C(C#N)C1c1cccnc1` (centres undefined): the Inhibition was -6.34% in the assay on Staphylococcus aureus and -11.43% in the assay on Escherichia coli.

For the molecule `O=C(N/N=C/c1ccc(Cl)cc1)c1cc2ccccc2[nH]1`, the Inhibition was determined as 1.43% in the assay with Staphylococcus aureus and 20.07% in the assay on Escherichia coli.

Regarding `N#CC1=C(N)Oc2c(ccc3ccccc23)C1c1ccc(Cl)c(Cl)c1` (centres undefined), the Inhibition worked out at 0.79% in the assay on Staphylococcus aureus and 0.95% in the assay with Escherichia coli.

With `O=C(COc1ccc2ccccc2c1)NNCc1c[nH]c2ccccc12`, the values for the Inhibition in the assay with Staphylococcus aureus and with Escherichia coli were 3.31% and 7.68%, respectively.

For the molecule `NC(=O)N/N=C/c1c[nH]c2ccccc12`, the Inhibition in the assay with Staphylococcus aureus is 3.48%; in the assay with Escherichia coli, 5.19%.

As to `CCOC(=O)C1=C(C)OC(N)=C(C#N)C1c1ccncc1` (centres undefined), the Inhibition in the assay with Staphylococcus aureus is 26.79%; with Escherichia coli it was -33.19%.

On to `Cl.ClCCCN1CCCC1`, for which the Inhibition with Staphylococcus aureus is on record as 23.18%; with Escherichia coli, 5.15%.

Turning to `COc1ccc(-c2cc(-c3cc4c(C)cc(C)cc4nc3Cl)cc(=O)[nH]2)cc1`, the Inhibition in the assay with Staphylococcus aureus was 21.85%; in the assay with Escherichia coli it was -16.03%.

Turning to `COc1ccc(C2c3c(ccc4ccccc34)OC(=N)C2(Br)C#N)cc1` (centres undefined), the Inhibition in the assay with Staphylococcus aureus is recorded as 26.69%; in the assay with Escherichia coli, -14.26%.

With `C#CCNc1nc(NCCC2CCN(Cc3ccccc3)CC2)c(C#N)cc1C#N`, the Inhibition with Staphylococcus aureus is -4.51%; in the assay with Escherichia coli it was -8.4%.

As to `NNC(=O)CCc1c[nH]c2ccccc12`, the Inhibition turned out to be 1.93% with Staphylococcus aureus and 6.66% with Escherichia coli.

As for `COc1ccc2c(c1)cc(CO)n2C`, the results for the Inhibition in the assay on Staphylococcus aureus and in the assay on Escherichia coli were 3.66% and 11.03%, respectively.

Regarding `O=C1OC(c2ccccc2)=NC12CC2c1ccc([N+](=O)[O-])cc1` (centres undefined), the results for the Inhibition with Staphylococcus aureus and in the assay with Escherichia coli were 9.12% and 5.57%, respectively.

For the molecule `COc1cccc(C=C2N=C(c3ccccc3)OC2=O)c1OC(C)=O`, the Inhibition in the assay on Staphylococcus aureus is recorded as 5.66%; in the assay with Escherichia coli, 4.51%.

For `Cc1nn(-c2ccccc2)c2ncnc(Nc3ccccc3)c12`, the figures for the Inhibition in the assay on Staphylococcus aureus and with Escherichia coli were 6.52% and 10.84%, respectively.

With `CCOC(=O)c1c(C)nc(N)c(C#N)c1-c1cccs1`, the figures for the Inhibition in the assay with Staphylococcus aureus and in the assay with Escherichia coli were 5.52% and -18.22%, respectively.

Take `C=C1CNc2c(C#N)c(-c3ccccc3)c(C#N)c(=N)n21`: the figures for the Inhibition with Staphylococcus aureus and in the assay on Escherichia coli were 17.65% and -9.94%, respectively.

As to `CN(C)c1nc(N)c(C#N)cc1C#N.Cl`, the Inhibition in the assay with Staphylococcus aureus (32 ug/mL) is -10.37% and 5.36%; in the assay with Escherichia coli (32 ug/mL) it was -3.96% and -19.68%.

With `O=C(O)n1ccc2ccccc21`, the values for the Inhibition with Staphylococcus aureus and with Escherichia coli were 10.57% and 9.43%, respectively.

Turning to `Nc1c2c(nc3c1C(c1ccc(Cl)c(Cl)c1)c1ccc4ccccc4c1O3)CCCC2` (centres undefined), the values for the Inhibition in the assay on Staphylococcus aureus and with Escherichia coli were -15.84% and -11.77%, respectively.

As to `O=c1oc2cc(O)ccc2cc1-c1ccccc1`, the Inhibition in the assay with Staphylococcus aureus came to 10.2%; in the assay with Escherichia coli, 2.31%.

`CC1=C(C(=O)O[C@@H]2C[C@@]3(C)CC[C@H]2C3(C)C)C(c2ccccc2)C(C#N)=C(N)O1` (some centres undefined): the Inhibition was -12.42% in the assay on Staphylococcus aureus and 16.17% with Escherichia coli.

By Inhibition is commonly meant the relative decrease from the control value, in per cent.
